Assay results reported in PubChem BioAssay (EPA / NIEHS).
Values joined by “and” are separate entries in the source; they are usually repeats but may differ in a detail not shown here. Equal values may be shown once. Active and inactive are the calls of the source. Rule for the calls: active = hit-call score of the fitted dose curve at least 0.9, where 1 is the maximum; inconclusive = response in the unintended direction; inactive = score below 0.9.

assay: IUF_NPC2-5_cytotoxicity_120hr: Cytotoxicity Assessment at 120 hours in the Leibniz Research Institute for Environmental Medicine (IUF) Neural Progenitor Cell Migration and Differentiation Assay (NPC2-5) (AID 2284307);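 for AC50: LDH released into supernatant as membrane damage marker via resorufin fluorescence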
Method: IUF_NPC2-5 is a cell-based, multiplexed assay that uses hNPC, a human primary neural progenitor cells, with measurements taken at 72 or 120 hours after chemical dosing in a 96-well plate. Human neural progenitor cells (hNPC) are generated from human fetal brain cortex at gestational week (GW) 16-19. In the neural progenitor cell migration and differentiation assay (NPC2-5), hNPCs grown as spheres are plated on an extracellular matrix and migrate and differentiate out of the sphere core. The processes radial glia migration, neuronal and oligodendrocyte migration as well as neuronal differentiation, neuronal morphology and oligodendrocyte differentiation are studied using automated phase contrast imaging and automated fluorescence imaging in combination with high content image analysis. In parallel, the cell viability is assessed using an alamar blue viability assay and the cytotoxicity using a lactate dehydrogenase dependent membrane integrity assay.IUF_NPC2-5_cytotoxicity_120hr is one of 12 assay components measured from the IUF_NPC2-5 assay. It is designed to measure cytotoxicity at 120hr due to loss of membrane integrity. LDH measurements are performed from medium supernatants of each well and are based on the reduction of resazurin to resorufin measured as fluorescence signal (relative fluorescence unit) in a multiplate reader. Data from the IUF_NPC2-5_cytotoxicity_120hr component was analyzed at the endpoint IUF_NPC2-5_cytotoxicity_120hr in the positive analysis fitting direction relative to the dynamic range and baseline of activity. Using a type of viability reporter, gain-of-signal activity can be used to understand cytotoxicity effects.
Culture protocol: After the cell expansion period the cells are cultured for up to four weeks in which they are passaged every week as described in 3.6. Between one to three days after passaging spheres at a size of 0.3 mm are picked for the test method. For the assessment of neural progenitor cell migration and differentiation, the spheres are plated on poly-D-lysine/laminin coated 96-well flat bottom plates in differentiation medium (N2) to initiate migration and differentiation. Thereby one 0.3 mm big sphere is plated in the middle of a well. The differentiation medium consists of DMEM and Ham's F12 at a ratio of 3 to 1 supplemented with 1% N2 and 1% penicillin and streptomycin. Within 5 days NPCs radially migrate out of the sphere core and differentiate into radial glia cells (nestin positive), neurons (TUBB3 positive), oligodendrocytes (O4 positive) and astrocytes (GFAP positive). Cultivation during the test method is performed at 37C and 5% CO2 at a ph of 7.2-7.6.Exposure: 0.3 mm big hNPC are plated in the already prepared test conditions. Exposure starts at day 0 of differentiation and is continued over five days of differentiation until the experiment is terminated. Cells are fed with fresh medium at day 3 of differentiation. Therefore, half of the test condition solution (e.g. solvent control or compound dilution) is replaced by freshly prepared test condition solution.Test Method: Migration distance and cytotoxicity is determined after 72 hours based on brightfield images of each well. The assay is terminated by the assessment of cell viability and cytotoxicity as well as cell fixation after 120 h. Immunocytochemistry is performed for Hoechst positive nuclei, TUBB3 positive neurons and O4 positive oligodendrocytes. On the ICC images, migration after 120 hours, neuronal and oligodendrocyte number, neuronal morphology and neuron/oligodendrocyte specific migration is assessed. immunocytochemical staining (ICC) generates an image for each sphere. The plates are scanned using an automated high content imaging device and all nuclei and their positions are determined automatically based on their intensity and size. Images are imported to the Omnisphero software to run the image analysis that measures the following endpoints. […]

Q: Which outcome does the source give for `CC(C)N(C(=O)SCC(Cl)=C(Cl)Cl)C(C)C` here?
A: inactive

Q: Which outcome does the source give for `CCOP(=S)(OCC)OC(Cl)C(Cl)(Cl)Cl` (centres undefined) here?
A: inactive

Q: Which outcome does the source give for `CC1=NNC(=O)N(/N=C/c2cccnc2)C1` here?
A: inactive

Q: For `C[N+]1(C)CCCCC1`, which AC50 is on record?
A: 0.0969 µM (active)

Q: Which AC50 does the source give for `O=[N+]([O-])c1cc(C(F)(F)F)c(Cl)c([N+](=O)[O-])c1Nc1ncc(C(F)(F)F)cc1Cl` here?
A: 1.08 µM (active)

Q: For `CCOP(=O)(OCC)Oc1cc(C)nc(C(C)C)n1`, which outcome is on record?
A: inactive

Q: With `CCOP(=S)(Oc1cnc(C(C)(C)C)nc1)OC(C)C` (centres undefined) as the compound, how does the outcome read?
A: inactive

Q: Which outcome does the source give for `CON=C(C(=O)OC)c1ccccc1CON=C(C)c1cccc(C(F)(F)F)c1` here?
A: inactive

Q: With `CN(C)[C@@H]1C(=O)C(C(N)=O)=C(O)[C@@]2(O)C(=O)C3=C(O)c4c(O)cccc4[C@@](C)(O)[C@H]3[C@H](O)[C@@H]12` as the compound, how does the AC50 read?
A: 25.8 µM (active)

Q: For `CCCCSP(=O)(SCCCC)SCCCC`, which outcome is on record?
A: inactive

Q: For `CCOP(=S)(OCC)Oc1cc(C)nc(C(C)C)n1`, which outcome is on record?
A: inactive

Q: Which AC50 does the source give for `COP(=O)(OC)OC(Br)C(Cl)(Cl)Br` (centres undefined) here?
A: 70.1 µM (active)

Q: With `COP(=O)(NC(C)=O)SC` (centres undefined) as the compound, how does the outcome read?
A: inactive

Q: For `CSC1=N[C@@](C)(c2ccccc2)C(=O)N1Nc1ccccc1`, which outcome is on record?
A: inactive

Q: Which outcome does the source give for `CN1COCN(Cc2cnc(Cl)s2)C1=N[N+](=O)[O-]` here?
A: inactive

Q: Which outcome does the source give for `CC(=NC#N)N(C)Cc1ccc(Cl)nc1` here?
A: inactive

Q: For `CCCSP(=O)(OCC)SCCC`, which outcome is on record?
A: inactive

Q: With `S=C1NCCN1` as the compound, how does the outcome read?
A: inactive

Q: Which AC50 does the source give for `CC[C@H](C)[C@H]1O[C@]2(C=C[C@@H]1C)C[C@@H]1C[C@@H](C/C=C(\C)[C@@H](O[C@H]3C[C@H](OC)[C@@H](O[C@H]4C[C@H](OC)[C@@H](NC)[C@H](C)O4)[C@H](C)O3)[C@@H](C)/C=C/C=C3\CO[C@@H]4[C@H](O)C(C)=C[C@@H](C(=O)O1)[C@]34O)O2` here?
A: 1.05 µM (active) and 1.48 µM (active)

Q: For `C=C(C)[C@H]1Cc2c(ccc3c2O[C@@H]2COc4cc(OC)c(OC)cc4[C@@H]2C3=O)O1`, which outcome is on record?
A: inactive

Q: For `CCOP(=O)(NC(C)C)Oc1ccc(SC)c(C)c1` (centres undefined), which outcome is on record?
A: inactive

Q: With `COP(=O)(OC)C(O)C(Cl)(Cl)Cl` (centres undefined) as the compound, how does the outcome read?
A: inactive

Q: With `CCOP(=S)(OCC)SCCSCC` as the compound, how does the outcome read?
A: inactive

Q: With `CCOC(=O)CC(SP(=O)(OC)OC)C(=O)OCC` (centres undefined) as the compound, how does the outcome read?
A: inactive
